High-throughput results from PubChem BioAssay.
LGR2 inh = Drosophila LGR2 receptor signaling inhibition; HEK293 LGR2, CRE-luciferase, bursicon-stimulated, 4 h; inhibition, % at 9.99 µM; actives 0.35% (n = 380,000);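 active = drop in luminescence signal, shown as inhibition above about 50% in the replicate tests, limit read from the data, passing the limit was not always enough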;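 note: agonist challenge used bursicon conditioned medium at about half maximal strength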
EWS-Fli inh = blocks EWS/Fli oncoprotein-driven transcription; A673 NR0B1-luciferase reporter, viability-normalised; actives 0.67% (n = 350,000); inhibition, % at 12.6 µM; AID 651661;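 active = mean inhibition of at least 50% after viability correction, with every replicate also passing that limit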;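 note: firefly luciferase signal divided by Alamar Blue viability fluorescence both relative to DMSO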
TWEAK Fn14 block = inhibitors of TWEAK-Fn14 interaction signaling | TWEAK-stimulated Fn14 reporter cells, luciferase luminescence, 8 h | inhibition, % at 10 µM | actives 2% (n = 360,000); in the data active = inhibition above about 50%
EBV LMP1 NFkB = inhibitors of Epstein-Barr LMP1-induced NF-kappaB reporter | actives 0.69% (n = 350,000) | LMP1-induced NF-kappaB luciferase reporter cells, luminescence | AID 504558 | inhibition, % at 12.5 µM; in the data active = inhibition above about 41%
TROY NFkB inh = blocks TROY-dependent signaling in reporter cells. inhibition, % at 10 µM. Q293 LMP1-TROYcd NF-kB luciferase reporter, 4 h. actives 0.98% (n = 360,000);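 active = compounds whose plate-normalised and pattern-corrected inhibition of the luciferase reporter signal at the single screening dose is 50% or more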
Numbers stand for hits; ! = repeats disagree. Most compounds without a hit are left out; they make up all but 2.6% or so of the library.

Results for CS(=O)(=O)c1ccc(-c2cn3cc(C(=O)O)ccc3n2)cc1 ?
LGR2 inh: 77; EWS-Fli inh: inactive; TWEAK Fn14 block: inactive; EBV LMP1 NFkB: inactive; TROY NFkB inh: inactive

Results for CCCNC(=O)N1C[C@@H]2[C@H](c3ccccc31)[C@H](CO)N2Cc1cccc(OC)c1 ?
LGR2 inh: inactive; EWS-Fli inh: inactive

How did C[C@H]1CN([C@@H](C)CO)C(=O)Cc2cc(NC(=O)Cc3cn(C)c4ccccc34)ccc2O[C@@H]1CN(C)CC1CCCCC1 do in these assays?
LGR2 inh: inactive; EWS-Fli inh: inactive

How did COc1cccc(/C=N/NC(=O)c2cc3cc([N+](=O)[O-])ccc3s2)c1O do in these assays?
LGR2 inh: inactive; EWS-Fli inh: inactive; TWEAK Fn14 block: inactive; EBV LMP1 NFkB: 64.0; TROY NFkB inh: inactive

How did Cc1csc(NC(=O)CSc2nsc(SCC(=O)Nc3nc(C)cs3)c2C#N)n1 do in these assays?
TWEAK Fn14 block: inactive; EBV LMP1 NFkB: inactive; TROY NFkB inh: 57

What do the screens show for `Cc1cccc(-n2ncc3c(N(C)C4CCCCC4)ncnc32)c1`?
LGR2 inh: 88; EWS-Fli inh: 73; TWEAK Fn14 block: 102; EBV LMP1 NFkB: inactive; TROY NFkB inh: 88

How did Cc1ccc2nc(-c3cc(N)cc(N)c3)oc2c1 do in these assays?
TWEAK Fn14 block: 62; EBV LMP1 NFkB: inactive; TROY NFkB inh: 60

What do the screens show for `C[C@H]1CN([C@@H](C)CO)S(=O)(=O)c2ccc(/C=C/c3ccccc3)cc2O[C@@H]1CN(C)C(=O)c1ccccc1`?
LGR2 inh: inactive; EWS-Fli inh: inactive

Results for COC(=O)c1[nH]c2ccccc2c1NC(=O)CN1CCN(c2cccc(Cl)c2)CC1 ?
LGR2 inh: inactive; TWEAK Fn14 block: 59; EBV LMP1 NFkB: inactive; TROY NFkB inh: inactive

What do the screens show for `Cc1ccc(C(=O)Nc2ncc(C)s2)o1`?
LGR2 inh: inactive; TWEAK Fn14 block: inactive; EBV LMP1 NFkB: inactive; TROY NFkB inh: inactive

Results for O=C(NC(=S)Nc1ccc(N2CCOCC2)cc1)c1ccccc1 ?
LGR2 inh: inactive; EWS-Fli inh: inactive; TWEAK Fn14 block: inactive; EBV LMP1 NFkB: inactive; TROY NFkB inh: inactive

Results for Cc1noc(C)c1NC(=O)Nc1ccc2c(c1)CC(=O)N([C@@H](C)CO)C[C@H](C)[C@H](CN(C)S(=O)(=O)c1ccccc1)O2 ?
LGR2 inh: inactive; EWS-Fli inh: inactive

What do the screens show for `C[C@H]1CN([C@@H](C)CO)C(=O)c2cc(C#CC3CCCCC3)cnc2O[C@H]1CN(C)Cc1cncnc1`?
LGR2 inh: inactive; EWS-Fli inh: inactive

How did CC(C)NC(=O)N(C)C[C@@H]1Oc2ncc(C#CC3CCCCC3)cc2C(=O)N([C@@H](C)CO)C[C@@H]1C do in these assays?
LGR2 inh: inactive; EWS-Fli inh: inactive

What do the screens show for `CC1(C)CC(=O)C2=C(C1)Nc1ccccc1NC2c1cc(Cl)ccc1O` (configuration not stated)?
LGR2 inh: inactive; EWS-Fli inh: inactive; TWEAK Fn14 block: inactive; EBV LMP1 NFkB: 84.9; TROY NFkB inh: inactive

How did COc1ccc(S(=O)(=O)N(C)C[C@H]2OCCCC[C@@H](C)Oc3ccc(NC(=O)Nc4ccc(C(F)(F)F)cc4)cc3C(=O)N([C@@H](C)CO)C[C@@H]2C)cc1 do in these assays?
LGR2 inh: inactive; EWS-Fli inh: 63

Results for COc1cc([N+](=O)[O-])cc(/C=N/NC(=O)c2ccc(C)nc2)c1O ?
LGR2 inh: inactive; TWEAK Fn14 block: inactive; EBV LMP1 NFkB: inactive; TROY NFkB inh: inactive

Results for CC1CCCCN1S(=O)(=O)c1ccc(C(=O)Nc2ccccc2-c2nc3ccccc3[nH]2)cc1 (configuration not stated) ?
LGR2 inh: inactive; EWS-Fli inh: inactive; TWEAK Fn14 block: 53.0; EBV LMP1 NFkB: inactive; TROY NFkB inh: inactive

What do the screens show for `CC(=O)c1c(C)[nH]c(C(=O)OCC(=O)Nc2cccc(S(=O)(=O)N3CCCC3)c2)c1C`?
LGR2 inh: inactive; TWEAK Fn14 block: 65; EBV LMP1 NFkB: inactive; TROY NFkB inh: inactive

How did CC(=O)N(C)C[C@H]1Oc2ncc(-c3cccc(F)c3)cc2C(=O)N([C@H](C)CO)C[C@H]1C do in these assays?
LGR2 inh: inactive; EWS-Fli inh: inactive

How did C[C@@H]1CN([C@@H](C)CO)C(=O)c2cc(NS(=O)(=O)c3ccc(Cl)cc3)ccc2O[C@@H](C)CCCCO[C@@H]1CN(C)Cc1ccccc1 do in these assays?
LGR2 inh: inactive; EWS-Fli inh: inactive
